Tb PFK inh-1 = qHTS Assay to Find Inhibitors of T. brucei phosphofructokinase; T. brucei PFK, ADP-Glo luminescence; actives 0.17% (n = 330,000); ATP-dependent 6-phosphofructokinase (Trypanosoma brucei brucei), O15648; Potency, µM (doses to about 57.5 µM), usual class: inhibitors; AID 485367, 2010; note: nearly all actives have a fitted effect of over 60% in size
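ADP-Glo luminescence quantified ADP after 45 min at room temperature, with 1.25 nM T. brucei PFK, 0.1 mM ATP and 0.5 mM fructose-6-phosphate in pH 8.0 TEA buffer. qHTS titrations up to 57 µM; curves classified by quality.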
Menin-MLL FL inh = qHTS Assay for Inhibitors Targeting the Menin-MLL Interaction in MLL Related Leukemias: Competition With Fluorescein Labeled MLL-derived Peptide; Fluorescence polarization, fluorescein-MLL peptide displacement from menin; FP activity change, % at 61.4 µM; 290,000 tested, under 10 active; active = well fitted curve in the direction sought with a large enough effect in the polarisation, not every such curve was filed as active; inconclusive = small, poorly fitted or top-dose-only effect, or effect the other way, or a change in a side signal; inactive = no such curve, though single readings can be large or run the other way; the % refers to the polarisation
Menin-MLL TR inh = qHTS Assay for Inhibitors Targeting the Menin-MLL Interaction in MLL Related Leukemias: Competition With Texas Red Labeled MLL-derived Mutant Peptide | O00255 | Menin + Texas Red MLL mutant peptide, fluorescence polarization | Potency, µM (doses to about 61.6 µM), hits mostly inhibitors | actives 0.23% (n = 270,000) | AID 1768, 2009; active = well fitted inhibition curve with a large enough effect in the polarisation, with a control signal flat, not every such curve was filed as active; inconclusive = small, poorly fitted or top-dose-only effect, or effect the other way, or a change in a side signal; inactive = no such curve, though single readings can be large or run the other way; the % refers to the polarisation
Target sequence (O00255 whole entry, looked up): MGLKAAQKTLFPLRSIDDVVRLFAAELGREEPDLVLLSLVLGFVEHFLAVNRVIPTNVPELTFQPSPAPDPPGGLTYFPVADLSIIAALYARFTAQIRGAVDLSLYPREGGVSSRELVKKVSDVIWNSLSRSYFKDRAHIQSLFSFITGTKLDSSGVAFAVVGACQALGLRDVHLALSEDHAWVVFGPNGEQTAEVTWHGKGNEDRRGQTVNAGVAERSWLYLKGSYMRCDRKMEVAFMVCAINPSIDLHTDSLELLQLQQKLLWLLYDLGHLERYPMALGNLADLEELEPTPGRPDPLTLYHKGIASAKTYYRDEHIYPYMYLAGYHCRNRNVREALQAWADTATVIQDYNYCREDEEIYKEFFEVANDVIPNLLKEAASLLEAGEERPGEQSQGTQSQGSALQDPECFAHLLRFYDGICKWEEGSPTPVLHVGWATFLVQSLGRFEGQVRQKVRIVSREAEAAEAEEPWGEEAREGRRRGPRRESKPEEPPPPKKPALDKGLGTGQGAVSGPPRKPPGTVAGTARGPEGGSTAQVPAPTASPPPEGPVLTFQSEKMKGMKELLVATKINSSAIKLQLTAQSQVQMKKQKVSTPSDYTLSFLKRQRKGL
MLL CXXC-DNA inh = qHTS Fluorescence Polarization Assay for Inhibitors of MLL CXXC domain - DNA interaction. Histone-lysine N-methyltransferase 2A (Homo sapiens), Q03164. MLL-CXXC / FITC-HOXA9 DNA fluorescence polarization. Potency, µM (doses to about 115 µM), most hits filed as inhibitors. actives 0.037% (n = 290,000). AID 2662, 2010; active = well fitted inhibition curve with a large enough effect in the polarisation, with a control signal flat, not every such curve was filed as active; inconclusive = small, poorly fitted or top-dose-only effect, or effect the other way, or a change in a side signal; inactive = no such curve, though single readings can be large or run the other way; the % refers to the polarisation
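Steps: dispense CXXC domain solution (7 uM) → pin compounds or unlabeled HOX-A9 DNA control → 5 min ambient → add FLSN-HOX-A9 solution (50 nM) → spin → 30 min ambient → fluorescence polarization. Tris pH 7.5/NaCl/DTT/BSA buffer.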
GoLoco inh red = qHTS Assay for Inhibitors of RGS12 GoLoco Motif Activity (Red Fluorophore); Gai1:RGS12 GoLoco peptide FP, rhodamine, 10 min; Potency, µM (series often up to 61.6 µM), hits mostly inhibitors; actives 0.44% (n = 230,000); active = well fitted inhibition curve with a large enough effect, not every such curve was filed as active; inactive = no such curve, though single readings can be large or run the other way; note: nearly all actives have a fitted effect of over 30% in size
Tb PFK KinaseGlo = Tb PFK orthogonal confirmatory assay using ATP depletion (Kinase-Glo Plus) as an alternative measure of Tb PFK activity: Hit Validation. Tb PFK enzyme, ATP depletion, Kinase-Glo Plus luminescence. AID 504636, 2011. shares compounds with Tb PFK inh-1. actives 47% (n = 1,100). Potency, µM (titrated, usually from 57.5 µM); calls by dose curve; note: nearly all actives have a fitted effect of over 60% in size
Tb PFK inh-2 = Inhibitors of T. brucei phosphofructokinase: Hit Validation; shares compounds with Tb PFK inh-1; purified T. brucei PFK, ADP-Glo luminescence, 45 min; Potency, µM (titrated, usually from 57.5 µM), most hits filed as inhibitors; actives 41% (n = 1,100); note: nearly all actives have a fitted effect of over 60% in size
Hits are given with their value; n = inactive; u = inconclusive; x = not tested or not shown; [ ] = another dose, or the depositor's remark. Compounds with a hit are over-represented: about 0.43% of the library has one in this group of screens. Unless noted, calls come from the whole dose curve; as a rule, active = well fitted inhibition curve with a large enough effect; inconclusive = small, poorly fitted or top-dose-only effect, or effect the other way; inactive = flat fitted curve, though single readings scatter.

SMILES	Tb PFK inh-1	Menin-MLL FL inh	Menin-MLL TR inh	MLL CXXC-DNA inh	GoLoco inh red	Tb PFK KinaseGlo	Tb PFK inh-2
N#Cc1ccccc1Sc1ccccc1N	n	n	x	n	n	x	x
CCC(CO)Oc1cc(NC(=O)Cc2ccccc2)c2ncn(C(C)C)c2c1 (configuration not stated)	n	x	x	x	x	x	x
Cc1nc(SCc2ccc(Cl)c(Cl)c2)n[nH]1	21µM	n	n	n	x	12µM	u
Cc1ccc(Cc2cnc(NC(=O)CN3CCOCC3)s2)cc1Cl	u	n	n	n	n	24µM	30µM
O=C(COC(=O)c1ccccc1OC(F)F)Nc1ccc2[nH]c(=O)[nH]c2c1	u	x	x	x	x	u	u
C/C=C(\C)C(=O)Nc1cccc(C2=NOC3(C2)C[C@@H](C(N)=O)N(C(=O)c2ccccc2C(=O)c2ccccc2)C3)c1 (some centres not stated)	n	n	x	n	n	x	x
COCCNc1nc(Cl)c(C#N)s1	n	n	n	n	n	x	x
Cc1c(Br)c([N+](=O)[O-])nn1CC(=O)Nc1cccc2nonc12	7.6µM	n	u	n	n	4.8µM	2.7µM
COc1cccc(CNc2ccc(F)c(Cl)c2)c1	23.9µM	n	u	n	n	10.7µM	16.9µM
COc1cc(C(=O)OCC(=O)N2CC(C)OC(C)C2)cc(OC)c1OC (configuration not stated)	n	n	n	u	x	x	x
O=C(/C=C/c1ccc(O)c(O)c1)OC(Cc1ccc(O)c(O)c1)C(=O)O (configuration not stated)	2.7µM	n	n	n	n	3.4µM	u
CC1(C)CC2CC(C)(CN2Cc2c(O)ccc3ccccc23)C1 (configuration not stated)	n	n	u	n	n	x	x
Cc1ccc(N(CN2C(=O)C3C4CCC(C4)C3C2=O)C(=O)c2ccco2)cc1 (configuration not stated)	n	n	x	n	n	x	x
CC(C)CNC(=O)c1cccc(NC(=O)COc2ccc([N+](=O)[O-])cc2)c1	n	n	n	n	n	x	x
CC(=O)c1ccc(NC(=S)Nc2ccc(Br)c(Cl)c2)cc1	12µM	n	n	n	n	30µM	u
O=C(C[n+]1ccc(Cc2ccccc2)cc1)Nc1ccc([N+](=O)[O-])cc1Cl	n	n	n	n	n	x	x
CCC(=O)N[C@@H]1Cc2ccccc2[C@@H](c2ccccc2)C1	x	u	n	x	n	x	x
C=CCSC1=N/C(=C\C=C\c2ccco2)C(=O)S1	17µM	u	n	n	n	u	u
Cc1cc(=O)[nH]c(Nc2ccc(N(C)C)cc2)n1	n	n	n	n	x	x	x
Oc1cc2c(cc1O)C1c3ccc(O)c(O)c3OCC1(O)C2 (configuration not stated)	u	u	u	n	7.9µM	u	0.85µM
CCC(C)CC(C)CC(C)C(=O)/C=C(/O)C(C)CC(C)C/C=C/C(C)C(O)C(C)C(O)CC1CCC(C)(C)O1 (configuration not stated)	x	n	n	x	x	x	x
Cc1ccc(NC(=O)Cn2nc([N+](=O)[O-])c(Br)c2C)cc1C	u	n	u	n	n	x	x
N=c1ccn(Cc2ccc(Cl)cc2Cl)cc1	n	n	n	n	n	x	x
CSCC[C@H](NC(=O)[C@H](Cc1ccccc1)n1c(=O)[nH]c2ccccc2c1=O)C(=O)N[C@@H](Cc1ccccc1)C(=O)O	n	n	n	n	x	x	x
CC(C)c1ccc(S(=O)(=O)N2CCC(C(=O)NCc3ccco3)CC2)cc1	n	x	x	x	x	x	x
Cc1ccc(C(=O)Nc2nnc(CC(=O)N/N=C/c3ccc(O)c(O)c3)s2)cc1	u	n	u	n	x	n	n
CC(=O)N(C1=C(Cl)C(=O)c2ccccc2C1=O)C1CCCCC1	0.675µM	n	x	n	n	0.379µM	0.379µM
O=C(NNC(=O)c1ccccc1O)c1cc2ccccc2o1	u	x	x	x	x	n	u
